Experimental data reported in the supplement of paper PMC3545927.
The list shows a part of the results. The hit rate among all sequences tested is not known here.

Molecular target: furin, P09958
Assay: furin cleavage Z-score vs untreated control; higher = more cleavage, active = 3.5 or more, inactive = 1 or less, 8 variable residues between constant flanks
Procedure, shortened: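 Magnetic beads held 8-mer peptides by the N-terminus, each fused to a cDNA oligonucleotide, and purified furin was added for 7.5, 15 or 30 min. Released DNA was sequenced after PCR adapter tagging. The cleavage Z-score is the log count relative to furin-free reactions, lowess-adjusted and divided by median absolute deviation.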
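Also: purified furin at 1:10 enzyme:substrate in 50 mM HEPES pH 7.5.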

Chain of furin, P09958 (P09958 whole entry): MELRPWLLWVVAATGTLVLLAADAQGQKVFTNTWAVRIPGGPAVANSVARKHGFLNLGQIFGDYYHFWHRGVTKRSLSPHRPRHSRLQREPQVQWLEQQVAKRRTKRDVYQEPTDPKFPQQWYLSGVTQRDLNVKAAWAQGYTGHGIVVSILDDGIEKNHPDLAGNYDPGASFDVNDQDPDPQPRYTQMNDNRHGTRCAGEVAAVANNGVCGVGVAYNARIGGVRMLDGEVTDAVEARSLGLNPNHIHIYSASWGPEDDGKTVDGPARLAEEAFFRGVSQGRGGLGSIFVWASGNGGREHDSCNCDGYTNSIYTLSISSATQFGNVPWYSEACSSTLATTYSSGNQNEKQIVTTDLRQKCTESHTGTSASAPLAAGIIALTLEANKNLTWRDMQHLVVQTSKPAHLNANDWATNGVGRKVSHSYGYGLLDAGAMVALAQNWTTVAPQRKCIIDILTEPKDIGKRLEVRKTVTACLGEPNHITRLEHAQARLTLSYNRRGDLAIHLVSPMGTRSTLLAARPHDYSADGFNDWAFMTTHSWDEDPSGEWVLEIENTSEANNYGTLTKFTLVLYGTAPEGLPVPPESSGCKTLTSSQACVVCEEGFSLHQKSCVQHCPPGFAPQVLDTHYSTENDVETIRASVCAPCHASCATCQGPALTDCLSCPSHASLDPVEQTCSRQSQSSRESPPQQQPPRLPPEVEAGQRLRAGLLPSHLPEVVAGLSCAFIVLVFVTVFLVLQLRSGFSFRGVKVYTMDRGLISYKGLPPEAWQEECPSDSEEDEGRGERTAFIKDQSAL

Sequence | furin cleavage Z-score (7.5 min) | furin cleavage Z-score (15 min) | furin cleavage Z-score (30 min)
CASNPCSAHLAGNASASA [HC2501] | 0.199 (inactive) | 0.64 (inactive) | 0.644 (inactive)
CAIRFRHLRSAGNASASA [FS-1536] | 2.94 | 3.49 | 3.84 (active)
CASLERHLRSAGNASASA [FS-1413] | 3.94 (active) | 4.91 (active) | 3.46
CAGDNRHLRSAGNASASA [FS-779] | 0.602 (inactive) | 0.112 (inactive) | -0.651 (inactive)
CAYRARQRRAAGNASASA [FS-1295] | 6.02 (active) | 5.59 (active) | 4.76 (active)
CAYRARLSRGAGNASASA [FS-636] | 0.776 (inactive) | 2.55 | 2.96
CANTARQRRAAGNASASA [FS-1548] | 10.2 (active) | 11.6 (active) | 8.92 (active)
CATTPCSGYWAGNASASA [HC1909] | 0.299 (inactive) | 1.62 | -0.123 (inactive)
CAAIKWEYVVAGNASASA [HC517] | -0.197 (inactive) | -3.37 (inactive) | -0.457 (inactive)
CAVVTSTWVLAGNASASA [HC988] | -0.433 (inactive) | -1.05 (inactive) | -0.901 (inactive)
CAVSFRVGLHAGNASASA [HC1233] | -0.575 (inactive) | 0.122 (inactive) | 1
CAVGQLFTFSAGNASASA [HC304] | 0.324 (inactive) | -1.01 (inactive) | -1.31 (inactive)
CAVTGGSAGHAGNASASA [HC354] | 0.0621 (inactive) | -1.5 (inactive) | -0.849 (inactive)
CAVVHCSMSYAGNASASA [HC2035] | -0.95 (inactive) | -0.538 (inactive) | -0.331 (inactive)
CAVVHRFARHAGNASASA [FS-107] | 10.1 (active) | 9.64 (active) | 8.96 (active)
CAVGQRQARHAGNASASA [FS-965] | 4.69 (active) | 5.78 (active) | 5.69 (active)
CAEVVTSTWHAGNASASA [HC2255] | 1.36 | -3.35 (inactive) | 0.0251 (inactive)
CAVGGVLAALAGNASASA [HC992] | -0.486 (inactive) | -0.617 (inactive) | -1.61 (inactive)
CADVSRNARHAGNASASA [FS-1625] | 3.37 | 3.82 (active) | 3.7 (active)
CAVMHRVARHAGNASASA [FS-1431] | 10.4 (active) | 9.27 (active) | 9.21 (active)
CATWGADTAAAGNASASA [HC653] | -1.68 (inactive) | -0.657 (inactive) | 0.025 (inactive)
CATINYTIFKAGNASASA [HC471] | -0.464 (inactive) | -1.13 (inactive) | -1.75 (inactive)
CAKIMSGEVPAGNASASA [HC1094] | 0.645 (inactive) | -1.21 (inactive) | -1.34 (inactive)
CACVREGNASAGNASASA [HC275] | -1.21 (inactive) | -1.14 (inactive) | -0.496 (inactive)
CAPCERKGRSAGNASASA [FS-1379] | 5.38 (active) | 8.32 (active) | 6.45 (active)
CATGRRKGRSAGNASASA [FS-1290] | 10.3 (active) | 12.1 (active) | 8.69 (active)
CATGRGKPGIAGNASASA [HC906] | -0.769 (inactive) | 0.329 (inactive) | 1.63
CAYCFTPSPVAGNASASA [HC414] | -0.826 (inactive) | -2.21 (inactive) | -2.26 (inactive)
